Several values for one entry are separate records, joined by “and”; a condition that tells them apart may be missing. Equal entries are not always repeated. The panel holds about 83,000 compounds, 20% with a hit somewhere; the sample as a whole holds those more often.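 Assay: single dose, 48 h. Readout: percent growth (0 = no net growth; negative = cell death). Active: <10.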 Values without a mark were called inactive. Activity calls are given as the source filed them.
Tested on: SK-MEL-2 melanoma
Test: NCI-60 one-dose screen, 48 h (100 = growth as untreated, 0 = no growth, -100 = all killed)
Conditions: 1 µM
Method: Growth inhibition of the SK-MEL-2 human tumor cell line is measured as a screen for anti-cancer activity. Cells are grown in 96 well plates and exposed to the test compound for 48 hours. Compounds are tested at a single concentration, which is 10^-5 M for most compounds. The reported endpoint is percent growth (GI% or GIPRCNT), where numbers from 0 - 100% represent growth inhibition, and numbers from -100% - 0 represent cell death. For example, a value of 40 represents 60% growth inhibition. A value of 0 means no net growth occurred over the course of the experiment. A value of -40 indicates 40% of cells at the beginning of the experiment died by the end of the experiment. A value of -100 means all cells are dead at the end of the experiment.
NCI-60 Human Tumor Cell Lines Screen was performed using the standard one-dose NCI protocol, which is described in more detail at https://dtp.cancer.gov/discovery_development/nci-60/default.htm.
Compounds with GIPRCNT values below 10 were considered active. Activity score was based on GIPRCNT using the following formula: […]
Score is 0 for GIPRCNT values of 100 or above, 50 for GIPRCNT values of 0, and 100 for GIPRCNT values of -100.

SMILES	growth [%]
CC/C(=C(\c1ccc(O)cc1)c1ccc(OCCNC)cc1)c1ccccc1	95.1

Same assay, conditions: 10 µM

SMILES	growth [%]
CC/C(=C(\c1ccc(O)cc1)c1ccc(OCCNC)cc1)c1ccccc1	98.7

Same assay, conditions: 10 µM unless noted

SMILES	growth
O=C(Nc1nc2ccccc2s1)Nc1ccccc1Cl	99.9%
COc1cc(CNC(=O)C[C@H](C)CCC=C(C)C)ccc1OCc1cn(-c2cccc(C(F)(F)F)c2)nn1	111%
CC1=C(C(=O)OC(C)C)C(c2ccc(O)cc2)NC(=O)N1 (stereo not given)	96.5%
COc1nc(N)ncc1-c1ccc2ncnc(N3CCc4cc(F)c(Cl)cc43)c2c1	25.7%
NC(=O)c1ccc(-c2ccc3ncnc(N4CCc5cc(F)c(Cl)cc54)c3c2)cn1	95.2%
COc1c(F)ccc(C(=O)Nc2ccc3nc(NC(=O)C4CCCN(S(=O)(=O)c5ccc(C(C)(C)C)cc5)C4)sc3c2)c1F (stereo not given)	71.3%
COc1ccc(C(=O)c2cc(C(C)=O)c3c(C)cc(C)cn23)cc1	70.9%
O=C1NC(=S)/C(=C/c2cn(-c3ccccc3)nc2-c2ccccc2)S1	-4.17% (active)
O=C(NN1C(=O)/C(=C/C=C/c2ccc([N+](=O)[O-])o2)SC1=S)c1ccc([N+](=O)[O-])cc1	-89.8% (active)
CC1=C(C(=O)Nc2ccccc2)C(c2cccc3ccccc23)n2c(nc3ccccc32)N1 (stereo not given)	99.7%
C=CCn1c(O)c(N=Nc2nc(-c3cc4ccccc4oc3=O)cs2)c2ccccc21	64.4%
Clc1ccc(Nc2nnc(-c3c[nH]c4ccccc34)o2)cc1	95.8%
C#CCN(C)CCCOc1ccc(N(C)C(=O)c2cc(C(C)C)c(O)cc2O)cc1Cl	-6.01% (active)
c1n[nH]cc1-c1nc2ccc3cn[nH]c3c2c2c1CCCC2	104%
O=C1/C(=C/C=C/c2ccco2)SC(=S)N1CC(=S)C1C=CS(=O)(=O)C1 (stereo not given)	88.1%
CN(C)c1nc(NCCNS(=O)(=O)c2ccc(C(=O)/C=C/c3ccccc3)cc2)nc(N2CCOCC2)n1	97.6%
COc1ccc(C(=O)C[n+]2cccc3c4ccccc4ccc32)cc1	56.3%
C[C@H]1[C@@H](CC(=O)N[C@@H](Cc2coc3ccccc23)B(O)O)O[C@@H]2OC3(C)CC[C@H]4[C@H](C)CC[C@@H]1[C@@]24O3	-20.7% (active)
CCN1C(=O)N(CC)C2NNC(Sc3c(C(=O)O)c4ccccc4n(CC(C)C)c3=O)=NC21 (stereo not given)	18.5%

SMILES	growth
CN(C)CCCc1ccc(Nc2cnn(C)c(=O)c2Cl)cc1	112%
O=C(Nc1ccc(Cl)c(C(F)(F)F)c1)N1CCN(c2cc(-c3cn(-c4ccccc4)nc3-c3cccc(O)c3)ccn2)CC1	-66.9% (active)
COc1ccc2c(c1)C(Sc1ccc(F)cc1)c1c(nc(N)c(C#N)c1N)O2 (stereo not given)	97%
Nc1nn2c(-c3cc4cc(Br)ccc4oc3=O)ccnc2c1N=Nc1ccc(Br)cc1	60%
S=C(NCCc1ccccc1)Nc1ccc(OCc2nc3ccc(Cl)cc3[nH]2)cc1	16.5%
Cc1ccc(/C=C/C(=O)c2ccc(S(=O)(=O)NCCNc3nc(N(C)C)nc(N4CCOCC4)n3)cc2)cc1	94.1%
CS(=O)(=O)Nc1cccc(-n2c(COc3ccc(OC(F)(F)F)cc3)nc3ccccc32)c1	86% and 110%
O=C(N/N=C/c1ccoc1)c1[nH]c2ccc(Br)cc2c1-c1ccccc1	-84.5% (active)
Cc1ccc(C2CC(c3ccc(NC(=O)Nc4ccccc4)cc3)=NN2c2ccc(S(N)(=O)=O)cc2)cc1 (stereo not given)	-81.7% (active)
Cc1ccc(C(C(=O)NC2CCCCC2)N(Cc2ccccc2Cl)C(=O)c2ccc(CN3CCOCC3)o2)o1 (stereo not given)	92.8%
Cc1cccc(-c2ccccc2Oc2ccc3nnc(Cl)n3n2)c1	105%
COc1cncc(-c2ccc3ncnc(N4CCc5ccc(Cl)cc54)c3c2)c1	30.6%
CN(C)C(=O)c1cc(-c2ccc3ncnc(N4CCc5cc(F)c(Cl)cc54)c3c2)cnc1N	-86% (active)
O=c1c(-c2nc(-c3ccccc3)c(-c3ccccc3)[nH]2)coc2ccc(F)cc12	62.9%
CC1=C(C)C(=O)C(NCCN2CCOCC2)=C(Br)C1=O	68.9%
O=C(Nc1nc2ccc([N+](=O)[O-])cc2s1)Nc1ccc(Cl)cc1Cl	65%
CC(C)(C)C(=O)C1CC(C#N)=C2C=Cc3c(ccc4ccccc34)N21 (stereo not given)	92.4%
COc1ccc(C(=O)NNC(=O)CSc2nc3sc4c(c3c(=O)n2-c2ccc(Cl)cc2)CCCC4)cc1	92.2%
COc1cc(C2CC(c3ccc(Cl)cc3)=Nc3c(N)nc(N)nc3N2)ccc1Oc1nc(Nc2ccc(F)cc2)nc(N(C)C)n1 (stereo not given)	64.1%

Source: PubChem BioAssay (NCI)
